In assay [1] the target is Myc proto-oncogene protein (Homo sapiens) (UniProt P01106). In words: ATG_Myc_CIS: Attagene CIS-FACTORIAL HepG2 Assay for human Myelocytomatosis (Myc) Proto-Oncogene Transcription Factor (AID 2282990). The following applies: HepG2, Attagene cis-reporter transcription factor activity; actives raise or lower the signal. Summed up:
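Fluorescence intensity of reporter-specific cDNA fragments, separated by capillary electrophoresis, gives the signal. Transfected HepG2 cells carrying cis-promoter reporter constructs are incubated with compound for 24 h; DMSO serves as baseline.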

The nature of assay [2]: ATG_NRF2_ARE_CIS: Attagene CIS-FACTORIAL HepG2 Assay for human Nuclear Factor Erythroid 2 Related Factor 2 (NFR2) response to Antioxidant Response Elements (ARE) (AID 2282992).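 On AC50: reporter mRNA level measured by RT-PCR and capillary electrophoresis fluorescence.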 To be noted: HepG2 Attagene ARE/NRF2 reporter, transcription factor activity; actives raise or lower the signal. The essentials:
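Transient MRTU transfection of HepG2; 24 h compound exposure; TriZol RNA, RT with oligo(dT), PCR, 6-FAM primer extension, HpaI cut, CE. Bidirectional fit vs DMSO.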

A short description of assay [3]: ATG_Oct_MLP_CIS: Attagene CIS-FACTORIAL HepG2 Assay for human Octamer-Binding Transcription Factor (Oct) (AID 2282993). To be noted: HepG2 Attagene cis-factorial Oct reporter, mRNA; actives raise or lower the signal. The essentials:
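Multiplexed cis-reporter assay in human liver HepG2 cells, 24 h incubation. Reporter RNA amplified and labelled, then resolved by capillary electrophoresis; DMSO serves as negative control and baseline.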

Assay [4] addresses Cellular tumor antigen p53 (Homo sapiens) (UniProt P04637). Briefly: ATG_p53_CIS: Attagene CIS-FACTORIAL HepG2 Assay for human p53 Transcription Factor (AID 2282994). The following applies: HepG2 p53 cis-element reporter, Attagene mRNA; actives raise or lower the signal. Summed up:
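HepG2, transient MRTU transfection (cis promoter elements, endogenous TFs); 24 h dosing; RNA isolation, RT-PCR, 6-FAM primer extension, HpaI digest, CE fluorescence; bidirectional fit vs DMSO.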

For assay [5], the target named is human Retinoic Acid Receptor beta (RARb), RARB (gene 5915) (UniProt P10826). Briefly: ATG_RARb_TRANS: Attagene TRANS-FACTORIAL HepG2 Assay for human Retinoic Acid Receptor beta (AID 2283004; active means hit-call score of the fitted dose curve at least 0.9, where 1 is the maximum). Summed up: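 HepG2 cells transiently transfected with multiplexed GAL4-UAS reporter units expressing chimeric NR–Gal4 fusions; 24 h compound exposure. Reporter mRNA quantified by RT-PCR, 6-FAM labelling, HpaI digestion and capillary electrophoresis; gain-of-signal fitted against DMSO baseline.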

Assay [6] concerns the target Retinoic acid receptor alpha (Homo sapiens) (UniProt P10276). Briefly: ATG_RARa_TRANS: Attagene TRANS-FACTORIAL HepG2 Assay for human Retinoic Acid Receptor alpha (RARa) (AID 2283005; active means hit-call score of the fitted dose curve at least 0.9, where 1 is the maximum). The essentials: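 HepG2 transiently transfected with multiplex GAL4-UAS reporter units including a human RARa–GAL4 chimera; 24 h compound exposure. Reporter mRNA quantified by RT-PCR, 6-FAM labeling and capillary electrophoresis; gain of signal versus DMSO.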

Assay [7] deals with Peroxisome proliferator-activated receptor gamma (Homo sapiens) (UniProt P37231). In words: ATG_PPARg_TRANS: Attagene TRANS-FACTORIAL HepG2 Assay for human Peroxisome Proliferator-activated Receptor-gamma (PPARg) (AID 2283007; active means hit-call score of the fitted dose curve at least 0.9, where 1 is the maximum). Summed up: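 Liver-derived HepG2 cells expressing an exogenous NR-Gal4 chimera alongside GAL4-UAS reporter genes; 24 h exposure. Fluorescence of reporter RT-PCR products, separated by capillary electrophoresis, gives mRNA induction relative to DMSO.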

Assay [8] deals with Nuclear receptor subfamily 1 group I member 2 (Homo sapiens) (UniProt O75469). Briefly: ATG_PXR_TRANS: Attagene TRANS-FACTORIAL HepG2 Assay for human Pregnane X Receptor (PXR) (AID 2283008; active means hit-call score of the fitted dose curve at least 0.9, where 1 is the maximum). Summed up: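 Read-out is fluorescence of labelled reporter cDNA fragments separated by capillary electrophoresis after RT-PCR and HpaI digestion. Source: HepG2 cells carrying PXR-GAL4/UAS reporter constructs, treated 24 h; activity fitted upward relative to DMSO.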

Assay [9] in a line: ATG_NF_kB_CIS: Attagene CIS-FACTORIAL HepG2 Assay for human Nuclear Factor Kappa B (NF-kB) (AID 2282991). The following applies: HepG2 Attagene cis-factorial NF-kB reporter mRNA; actives raise or lower the signal. Summed up:
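After 24 h compound incubation, transfected HepG2 cells yield total RNA; reporter cDNA is PCR-amplified, end-labelled with 6-FAM, HpaI-digested and analysed on a genetic analyser. Endogenous factor activity, DMSO-referenced bidirectional fit.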

The target in assay [10] is human RAR-related Orphan Receptor beta (RORb), RORB (gene 6096) (UniProt Q92753). Briefly: ATG_RORb_TRANS: Attagene TRANS-FACTORIAL HepG2 Assay for human RAR-related Orphan Receptor beta (RORb) (AID 2283010; active means hit-call score of the fitted dose curve at least 0.9, where 1 is the maximum). Summed up:
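HepG2 cells transiently transfected with GAL4-UAS reporter units expressing chimeric NR-Gal4 protein; reporter mRNA measured 24 h after dosing by RT-PCR, 6-FAM labelling and capillary electrophoresis. Gain-of-signal fitted relative to DMSO baseline.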

Assay [11] has as its target human Retinoic Acid Receptor gamma (RARg), RARG (gene 5916) (UniProt P13631). Briefly: ATG_RARg_TRANS: Attagene TRANS-FACTORIAL HepG2 Assay for human Retinoic Acid Receptor gamma (RARg) (AID 2283009; active means hit-call score of the fitted dose curve at least 0.9, where 1 is the maximum). The essentials:
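HepG2 transiently transfected with GAL4-UAS reporter units and chimeric NR-Gal4 constructs; 24 h compound exposure. Reporter mRNA quantified by RT-PCR, FAM labeling, HpaI digestion and capillary electrophoresis; gain-of-signal versus DMSO.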

The target in assay [12] is human Peroxisome Proliferator-activated Receptor delta (PPARd), PPARD (gene 5467) (UniProt Q03181). In words: ATG_PPARd_TRANS: Attagene TRANS-FACTORIAL HepG2 Assay for human Peroxisome Proliferator-activated Receptor delta (PPARd) (AID 2283002; active means hit-call score of the fitted dose curve at least 0.9, where 1 is the maximum). Summed up: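 Fluorescence from capillary electrophoresis of labelled RT-PCR reporter fragments gives the signal; DMSO sets baseline. Cells: HepG2 transiently carrying GAL4-UAS reporter units plus chimeric nuclear receptor-Gal4 proteins, exposed to chemicals for 24 h.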

In assay [13] the target is human RAR-related Orphan Receptor gamma (RORg), RORC (gene 6097) (UniProt P51449). Briefly: ATG_RORg_TRANS: Attagene TRANS-FACTORIAL HepG2 Assay for human RAR-related Orphan Receptor gamma (RORg) (AID 2283011; active means hit-call score of the fitted dose curve at least 0.9, where 1 is the maximum). The essentials:
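Readout: reporter transcript induction (RT-PCR, fluorescent primer extension, capillary electrophoresis) after 24 h compound exposure of transiently transfected HepG2 cells carrying a RORg-Gal4 chimera and GAL4-UAS reporters; DMSO served as baseline, with increasing signal fitted.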

The target in assay [14] is human Peroxisome Proliferator-activated Receptor alpha (PPARa), PPARA (gene 5465) (UniProt Q07869). Briefly: ATG_PPARa_TRANS: Attagene TRANS-FACTORIAL HepG2 Assay for human Peroxisome Proliferator-activated Receptor alpha (PPARa) (AID 2283001; active means hit-call score of the fitted dose curve at least 0.9, where 1 is the maximum). The essentials:
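HepG2 cells transiently transfected with multiplexed GAL4-UAS reporters driven by exogenous chimeric NR-Gal4 proteins; reporter mRNA measured after 24 h dosing. Read-out by RT-PCR, 6-FAM labelling, HpaI digestion and capillary electrophoresis; gain of signal versus DMSO.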

Assay [15] in a line: BSK_3C_uPAR: BioMAP Diversity Plus: 3C Assay for Urokinase-type plasminogen activator receptor (uPAR) Biomarker Activity (AID 2282998). The following applies: BioMAP 3C HUVEC, uPAR biomarker ELISA; actives raise or lower the signal. The essentials: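 Dose primary human umbilical vein endothelial cells, incubate 24 h, measure cell-surface uPAR by ELISA, then fit the signal in both directions against the DMSO negative control.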
In general terms: In an ELISA, binding on a coated surface is turned into a signal by an enzyme label.

Assay [16] is described as follows: BSK_3C_VCAM1: BioMAP Diversity Plus: 3C Assay for Vascular cell adhesion molecule 1 (VCAM1) Biomarker Activity (AID 2282999). The following applies: BioMAP 3C HUVEC, VCAM1 ELISA, cytokine-stimulated; actives raise or lower the signal. The essentials:
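Human umbilical vein endothelial cells (3C system), biomarker read by ELISA 24 h after dosing; bidirectional fit against DMSO baseline. Cytotoxicity tracked by SRB total-protein staining in parallel cultures at biomarker time.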

Assay [17] can be described thus: BSK_4H_Eotaxin3: BioMAP Diversity Plus: 4H Assay for Eotaxin 3 Biomarker Activity (AID 2283000).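 Further: CCL26 protein level quantified by ELISA in parallel with SRB cytotoxicity check.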 The following applies: primary human endothelial cells (HUVEC); actives raise or lower the signal. The essentials:
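HUVEC, 24 h post-dose, ELISA for Eotaxin-3/CCL26. Gain or loss of signal fitted bidirectionally vs DMSO baseline.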

Read-out in assay [18]: Intercellular Adhesion Molecule 1 (ICAM1), ICAM1 (gene 3383)
In words: BSK_3C_ICAM1: BioMAP Diversity Plus: 3C Assay for Intercellular Adhesion Molecule 1 (ICAM1) Biomarker Activity (AID 2283003). To be noted: primary human endothelial cells (HUVEC); actives raise or lower the signal. The essentials:
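HUVEC primary cells stimulated under 3C conditions; ICAM1 measured by ELISA 24 h after compound dosing. Curves fitted bidirectionally against the DMSO baseline. Overt cytotoxicity checked by SRB staining of parallel cultures.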

Assay [19] in a line: BSK_3C_Proliferation: Cell Proliferation Assessment in the BioMAP Diversity Plus: 3C Assay (AID 2283006). The following applies: primary human endothelial cells (HUVEC). Summed up: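 Subconfluent HUVEC (3C system) cultured with chemical; relative cell number read at 48 h by sulforhodamine B total-protein staining (0.1% SRB after 10% TCA fixation, 560 nm). Bidirectional fit relative to DMSO.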

By AC50 is commonly meant the concentration at which the activity in the assay is half-maximal.

Records with an inconclusive call do not appear. Activity calls are given as the source filed them. How the source made its calls, unless noted: active means hit-call score of the fitted dose curve at least 0.9, where 1 is the maximum; inactive means score below 0.9.

Chain of Nuclear receptor subfamily 1 group I member 2 (Homo sapiens) (O75469 whole entry, looked up, the tested form may be a part): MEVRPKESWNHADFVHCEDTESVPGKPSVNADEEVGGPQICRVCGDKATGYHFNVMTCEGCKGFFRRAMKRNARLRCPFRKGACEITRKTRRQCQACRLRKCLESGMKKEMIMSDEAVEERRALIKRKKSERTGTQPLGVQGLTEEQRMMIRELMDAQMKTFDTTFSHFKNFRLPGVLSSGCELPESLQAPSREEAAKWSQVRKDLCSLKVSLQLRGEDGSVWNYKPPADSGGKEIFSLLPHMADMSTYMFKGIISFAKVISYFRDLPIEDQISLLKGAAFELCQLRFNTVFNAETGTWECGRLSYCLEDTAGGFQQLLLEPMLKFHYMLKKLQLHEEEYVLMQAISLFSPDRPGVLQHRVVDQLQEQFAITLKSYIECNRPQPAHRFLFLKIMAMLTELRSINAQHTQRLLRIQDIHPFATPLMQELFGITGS
Chain of human Peroxisome Proliferator-activated Receptor alpha (PPARa), PPARA (gene 5465) (Q07869 whole entry, looked up, the tested form may be a part): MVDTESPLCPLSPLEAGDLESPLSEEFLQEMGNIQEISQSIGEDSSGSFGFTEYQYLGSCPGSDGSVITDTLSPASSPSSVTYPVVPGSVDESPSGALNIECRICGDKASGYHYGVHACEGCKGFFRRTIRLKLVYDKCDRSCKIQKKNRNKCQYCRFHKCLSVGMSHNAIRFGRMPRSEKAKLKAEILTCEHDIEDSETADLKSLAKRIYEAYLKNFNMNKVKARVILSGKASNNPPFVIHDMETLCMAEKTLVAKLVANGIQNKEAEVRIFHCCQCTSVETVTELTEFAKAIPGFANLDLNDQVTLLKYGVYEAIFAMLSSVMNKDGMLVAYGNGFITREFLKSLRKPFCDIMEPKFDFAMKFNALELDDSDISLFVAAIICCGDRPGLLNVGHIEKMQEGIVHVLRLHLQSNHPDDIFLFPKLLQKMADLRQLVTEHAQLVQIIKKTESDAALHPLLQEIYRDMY
Chain of Peroxisome proliferator-activated receptor gamma (Homo sapiens) (P37231 whole entry, looked up, the tested form may be a part): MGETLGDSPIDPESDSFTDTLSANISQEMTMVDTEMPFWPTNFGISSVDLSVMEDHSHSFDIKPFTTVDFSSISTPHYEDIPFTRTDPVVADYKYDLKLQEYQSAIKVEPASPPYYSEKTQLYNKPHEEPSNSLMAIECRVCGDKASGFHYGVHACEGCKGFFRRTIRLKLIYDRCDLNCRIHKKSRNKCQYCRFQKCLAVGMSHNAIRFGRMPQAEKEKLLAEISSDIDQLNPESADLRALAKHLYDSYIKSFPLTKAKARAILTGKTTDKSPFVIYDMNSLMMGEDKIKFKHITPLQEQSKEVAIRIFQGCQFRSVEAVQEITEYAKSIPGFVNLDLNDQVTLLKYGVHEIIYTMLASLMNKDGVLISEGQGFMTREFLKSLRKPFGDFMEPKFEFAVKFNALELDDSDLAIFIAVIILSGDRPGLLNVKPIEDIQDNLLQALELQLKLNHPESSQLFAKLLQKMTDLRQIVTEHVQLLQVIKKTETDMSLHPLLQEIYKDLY
Chain of human RAR-related Orphan Receptor gamma (RORg), RORC (gene 6097) (P51449 whole entry, looked up, the tested form may be a part): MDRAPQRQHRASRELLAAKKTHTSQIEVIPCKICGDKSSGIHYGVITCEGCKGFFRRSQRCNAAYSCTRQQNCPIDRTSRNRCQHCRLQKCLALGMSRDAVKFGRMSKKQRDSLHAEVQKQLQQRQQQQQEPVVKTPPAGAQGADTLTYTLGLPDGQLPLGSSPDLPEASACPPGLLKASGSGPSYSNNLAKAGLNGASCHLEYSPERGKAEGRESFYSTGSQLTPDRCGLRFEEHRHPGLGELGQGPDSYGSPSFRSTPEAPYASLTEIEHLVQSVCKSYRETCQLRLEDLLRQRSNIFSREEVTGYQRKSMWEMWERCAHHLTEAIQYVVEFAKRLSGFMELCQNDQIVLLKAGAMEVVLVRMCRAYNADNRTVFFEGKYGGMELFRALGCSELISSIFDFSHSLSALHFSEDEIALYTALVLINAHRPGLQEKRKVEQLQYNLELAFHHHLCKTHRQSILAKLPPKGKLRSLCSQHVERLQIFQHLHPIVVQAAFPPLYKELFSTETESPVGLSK
Chain of human Retinoic Acid Receptor beta (RARb), RARB (gene 5915) (P10826 whole entry, looked up, the tested form may be a part): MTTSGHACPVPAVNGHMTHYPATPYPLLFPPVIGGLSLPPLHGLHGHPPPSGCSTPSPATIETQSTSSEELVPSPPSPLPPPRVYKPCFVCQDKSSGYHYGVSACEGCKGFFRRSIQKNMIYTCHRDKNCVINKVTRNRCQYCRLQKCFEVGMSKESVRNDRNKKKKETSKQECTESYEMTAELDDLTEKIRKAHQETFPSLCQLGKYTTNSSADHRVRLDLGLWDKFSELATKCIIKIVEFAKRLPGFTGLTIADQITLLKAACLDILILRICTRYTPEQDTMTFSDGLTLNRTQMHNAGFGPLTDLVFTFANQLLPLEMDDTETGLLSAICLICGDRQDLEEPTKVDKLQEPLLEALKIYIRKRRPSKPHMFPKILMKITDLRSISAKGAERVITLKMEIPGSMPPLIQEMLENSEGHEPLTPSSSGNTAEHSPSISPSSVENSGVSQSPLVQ
Chain of Retinoic acid receptor alpha (Homo sapiens) (P10276 whole entry, looked up, the tested form may be a part): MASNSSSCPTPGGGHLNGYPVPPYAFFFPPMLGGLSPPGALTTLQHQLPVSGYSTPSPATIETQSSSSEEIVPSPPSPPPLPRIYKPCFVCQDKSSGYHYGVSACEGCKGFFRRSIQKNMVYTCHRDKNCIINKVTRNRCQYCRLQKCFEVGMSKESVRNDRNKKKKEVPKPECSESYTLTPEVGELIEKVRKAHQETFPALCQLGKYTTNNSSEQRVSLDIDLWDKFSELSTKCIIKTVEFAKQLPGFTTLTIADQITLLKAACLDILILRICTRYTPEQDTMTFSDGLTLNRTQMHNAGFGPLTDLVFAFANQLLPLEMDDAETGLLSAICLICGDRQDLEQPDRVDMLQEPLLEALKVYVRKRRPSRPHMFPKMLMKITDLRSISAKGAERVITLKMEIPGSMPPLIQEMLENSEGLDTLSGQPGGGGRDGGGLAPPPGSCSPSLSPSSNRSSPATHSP
Chain of human Retinoic Acid Receptor gamma (RARg), RARG (gene 5916) (P13631 whole entry, looked up, the tested form may be a part): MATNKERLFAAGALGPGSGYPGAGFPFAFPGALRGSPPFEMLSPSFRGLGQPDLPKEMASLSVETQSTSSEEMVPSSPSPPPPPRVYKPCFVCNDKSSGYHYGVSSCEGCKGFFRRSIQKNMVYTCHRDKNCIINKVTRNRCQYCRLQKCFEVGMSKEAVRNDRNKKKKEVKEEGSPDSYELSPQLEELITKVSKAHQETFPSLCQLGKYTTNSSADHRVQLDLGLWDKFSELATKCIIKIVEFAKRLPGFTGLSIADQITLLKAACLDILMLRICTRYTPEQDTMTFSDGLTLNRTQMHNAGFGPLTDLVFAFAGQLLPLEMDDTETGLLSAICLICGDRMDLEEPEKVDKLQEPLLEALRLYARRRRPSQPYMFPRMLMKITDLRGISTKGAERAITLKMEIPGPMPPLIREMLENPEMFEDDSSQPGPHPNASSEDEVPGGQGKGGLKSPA
Chain of Myc proto-oncogene protein (Homo sapiens) (P01106 whole entry, looked up, the tested form may be a part): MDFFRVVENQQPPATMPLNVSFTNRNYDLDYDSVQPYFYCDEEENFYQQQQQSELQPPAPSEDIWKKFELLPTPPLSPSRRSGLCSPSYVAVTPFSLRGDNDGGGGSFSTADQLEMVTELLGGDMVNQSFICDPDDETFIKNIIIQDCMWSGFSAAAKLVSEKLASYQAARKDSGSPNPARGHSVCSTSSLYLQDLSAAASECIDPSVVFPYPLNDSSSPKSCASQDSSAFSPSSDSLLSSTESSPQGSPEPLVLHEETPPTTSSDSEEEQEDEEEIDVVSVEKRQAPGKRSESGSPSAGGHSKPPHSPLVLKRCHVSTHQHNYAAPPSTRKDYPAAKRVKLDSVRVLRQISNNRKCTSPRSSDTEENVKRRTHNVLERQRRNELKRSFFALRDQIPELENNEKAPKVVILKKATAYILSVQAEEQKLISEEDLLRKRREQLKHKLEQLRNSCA
Chain of human Peroxisome Proliferator-activated Receptor delta (PPARd), PPARD (gene 5467) (Q03181 whole entry, looked up, the tested form may be a part): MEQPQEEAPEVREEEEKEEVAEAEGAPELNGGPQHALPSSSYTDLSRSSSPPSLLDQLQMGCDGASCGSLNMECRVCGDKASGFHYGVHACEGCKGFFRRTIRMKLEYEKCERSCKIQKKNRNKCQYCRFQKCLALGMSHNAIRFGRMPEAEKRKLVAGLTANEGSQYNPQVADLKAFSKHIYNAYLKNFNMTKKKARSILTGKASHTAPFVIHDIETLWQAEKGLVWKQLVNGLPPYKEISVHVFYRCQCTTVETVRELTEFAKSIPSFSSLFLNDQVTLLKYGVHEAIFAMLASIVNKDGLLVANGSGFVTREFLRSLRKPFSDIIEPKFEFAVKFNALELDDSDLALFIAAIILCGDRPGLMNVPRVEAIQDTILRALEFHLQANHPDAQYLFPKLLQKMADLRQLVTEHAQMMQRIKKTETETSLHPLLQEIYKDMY
Chain of human RAR-related Orphan Receptor beta (RORb), RORB (gene 6096) (Q92753 whole entry, looked up, the tested form may be a part): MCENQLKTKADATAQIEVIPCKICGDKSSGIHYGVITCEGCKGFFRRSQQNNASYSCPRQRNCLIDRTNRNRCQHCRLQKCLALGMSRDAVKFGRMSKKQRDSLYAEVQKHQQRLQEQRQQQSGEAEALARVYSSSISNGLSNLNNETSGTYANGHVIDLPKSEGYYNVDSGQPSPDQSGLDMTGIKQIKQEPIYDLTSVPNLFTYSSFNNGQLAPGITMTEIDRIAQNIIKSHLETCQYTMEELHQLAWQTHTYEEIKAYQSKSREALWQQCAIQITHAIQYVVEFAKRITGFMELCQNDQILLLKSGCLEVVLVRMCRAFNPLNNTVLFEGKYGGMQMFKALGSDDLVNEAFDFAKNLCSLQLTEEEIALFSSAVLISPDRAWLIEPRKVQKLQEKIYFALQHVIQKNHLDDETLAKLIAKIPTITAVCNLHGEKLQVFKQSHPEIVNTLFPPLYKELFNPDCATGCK

For the molecule `CC1=NC(C)OC1C` (configuration not stated), the molecule was classed as inactive in [1], in assay [3], in assay [5], in [6] and in [7]. The AC50 was 42.5 µM (active) in [2], 167 µM (active) in assay [4] and 19.8 µM (active) in assay [8].
Consider `OC1OCCOC1O` (configuration not stated), for which the molecule was classed as inactive in assay [1], in [9], in assay [2], in assay [3], in [4] and in [5]. Besides, the outcome in assay [8] and in assay [10] was inactive.
Take `CC(C)CC(O)Cc1ccccc1` (configuration not stated): the call in [1], in assay [3], in assay [4], in [6], in [8] and in [11] was inactive. Further, the AC50 in [2] was 41.9 µM (active).
In the case of `CC(C)c1ccc(C=O)cc1`, the result in assay [1], in [9], in assay [4], in assay [12], in assay [7] and in assay [8] was inactive. The molecule was classed as inactive in [10] and in [13].
On to `NC(=O)NNC(N)=O`, for which the outcome in [1], in assay [9], in [2], in assay [3], in [4] and in assay [14] was inactive. The call in assay [6], in assay [8], in assay [11] and in assay [13] was inactive.
On to `CC(=O)Nc1nnc(S(N)(=O)=O)s1`, for which the result in assay [1], in [9], in assay [2], in assay [3], in [4] and in [10] was inactive. The outcome in assay [13] was inactive.
For `CC(CC=O)c1ccccc1` (configuration not stated), the molecule was called inactive in assay [1], in [3], in [4] and in assay [12]. The AC50 in assay [7] was 56.2 µM (active); in assay [8], 5.22 µM (active).
As to `C=CC(C)(C)C`, the molecule was classed as inactive in assay [1], in assay [2], in assay [4], in assay [14], in [7] and in [8]. Moreover, the outcome in assay [13] was inactive.
Take `O=c1cc[nH]c(=S)[nH]1`: the outcome in assay [1], in [9], in assay [2], in assay [3], in [4] and in assay [12] was inactive. In addition, the call in assay [6], in [7], in assay [8] and in assay [11] was inactive.
For the molecule `CCO[Si](CCCN=C=O)(OCC)OCC`, the call in assay [1], in assay [9], in assay [2], in [3], in assay [4] and in assay [15] was inactive. For the same molecule, the outcome in assay [16], in assay [17], in [14], in assay [12], in [18] and in assay [5] was inactive. Further, the outcome in [19], in [7], in assay [8] and in assay [11] was inactive.

The record behind these values is PubChem BioAssay (EPA / NIEHS).
